RGS7-Gao reg = RGS7-Galphao binding modulators, primary screen, biochemical, multiplexed bead flow cytometry; actives lie on both sides; binding response (% of control), % at 10 µM; 220,000 compounds, 0.35% hits; in the data active = binding response below about 49% or above about 150%; inconclusive = no clear call, values can overlap the other calls; inactive = in between;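 note: fluorescent Galphao held in activated GDP-AlF4 state binding bead-coupled RGS7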
Target sequence (P09471 whole entry, looked up): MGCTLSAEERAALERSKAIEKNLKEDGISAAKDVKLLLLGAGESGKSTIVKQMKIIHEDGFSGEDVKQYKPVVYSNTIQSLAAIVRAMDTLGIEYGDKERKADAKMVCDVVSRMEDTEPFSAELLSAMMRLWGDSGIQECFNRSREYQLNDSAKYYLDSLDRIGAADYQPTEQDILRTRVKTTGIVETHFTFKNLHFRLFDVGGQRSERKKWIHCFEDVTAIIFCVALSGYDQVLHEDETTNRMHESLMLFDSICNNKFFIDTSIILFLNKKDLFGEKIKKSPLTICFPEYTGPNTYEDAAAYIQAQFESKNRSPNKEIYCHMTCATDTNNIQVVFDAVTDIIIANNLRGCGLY
GSH fluor = compound fluorescence on glutathione beads, profiling panel, artefact control, biophysical, 488/530 nm, flow cytometry; GSH beads flow cytometry, compound fluorescence 488/530 nm; active compounds read high; fluorescence (KMESF) at 10 µM; 190,000 compounds, 0.25% hits; AID 1776, 2009; in the data active = fluorescence above about 89;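 note: glutathione beads carrying GST-tagged Bcl family fusion proteins plus one bare bead set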
RGS16-Gao = modulators of RGS16 binding to Galphao, primary screen, biochemical, human proteins, multiplexed bead flow cytometry | bead-based flow cytometry RGS16-Galphao binding, fluorescence; actives lie on both sides | 220,000 compounds, 0.38% hits | binding response (% of control), % at 10 µM | AID 1441, 2008;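 note: Galphao activated by GDP with aluminum fluoride before binding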
Target sequence (O15492 whole entry, looked up): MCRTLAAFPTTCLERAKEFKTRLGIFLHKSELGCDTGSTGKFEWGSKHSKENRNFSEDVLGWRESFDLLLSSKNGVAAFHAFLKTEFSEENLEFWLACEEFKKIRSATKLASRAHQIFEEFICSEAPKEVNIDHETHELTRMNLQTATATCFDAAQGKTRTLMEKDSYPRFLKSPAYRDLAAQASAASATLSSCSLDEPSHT
Target sequence (P09471 whole entry, looked up): as the sequence (P09471 whole entry, looked up) above
RGS8-Gao = RGS8-Galphao binding modulators, primary screen, biochemical, multiplexed bead flow cytometry; actives lie on both sides; response (percent of control binding), % at 10 µM; 220,000 compounds, 0.34% hits; AID 1423, 2008; in the data active = response below about 60% or above about 140%; inactive = in between;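 note: Galphao activated as the GDP aluminium fluoride complex binding bead-coupled RGS8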
Avidin bead fluor = green autofluorescence of compounds with avidin beads – biophysical, 488/530 nm, flow cytometry, artefact control, profiling panel. 220,000 compounds, 0.38% hits. fluorescence (KMESF) at 10 µM. compound fluorescence 488/530 nm; active compounds read high; in the data active = fluorescence above about 47
RGS4-Gao reg = modulators of RGS4 binding to Galphao, primary screen, biochemical, multiplexed bead flow cytometry. Guanine nucleotide-binding protein G(o) subunit alpha (Homo sapiens), P09471. actives lie on both sides. binding response (% of control), % at 10 µM. 220,000 compounds, 0.33% hits. AID 1415, 2008; in the data active = binding response below about 49% or above about 150%; inactive = in between;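 note: fluorescent Galphao activated with aluminum fluoride binding bead-coupled RGS4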
RGS-Gao = modulators of RGS–Galpha-o binding, primary screen, biochemical, multiplexed beads, flow cytometry, RGS4/7/8/16/19; AID 1504, 2009; RGS4–Galpha-o binding response, % at 10 µM; shares compounds with RGS16-Gao; multiplexed bead flow cytometry; 1,600 compounds, 99% hits;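 note: fluorescently labeled Galpha-o bound to GDP with aluminium fluoride binding biotinylated RGS beads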
Biotin-avidin = disruption of biotin probe capture by avidin, counter-screen for RGS protein interaction modulators, biochemical, flow cytometry, bead-based; shares compounds with RGS16-Gao; streptavidin beads, fluorescein-biotin binding; inhibition, % at 10 µM; 1,700 tested, under 10 active;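 active = inhibition above 50%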;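 note: median green fluorescence of gated singlet beads compared with DMSO control wells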
RGS8-Gao single = RGS8-Galphao binding modulators, confirmation, biochemical, multiplexed bead flow cytometry, single concentration | shares compounds with RGS16-Gao | bead-based flow cytometry RGS8-Galphao binding, fluorescence; actives lie on both sides | binding response (% of control), % at 10 µM | 1,700 compounds, 3% hits; in the data active = binding response below about 72% or above about 130%; inactive = in between;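 note: Galphao activated as GDP AlF4 complex before binding bead RGS8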
RGS7-Gao confirm = RGS7-Galphao binding modulators, confirmation, biochemical, multiplexed bead flow cytometry, single concentration. shares compounds with RGS16-Gao. AID 1837, 2009. response (percent of control binding), % at 10 µM. 1,700 compounds, 7.8% hits. bead-based flow cytometry RGS7-Galphao binding; actives lie on both sides; in the data active = response below about 75% or above about 130%; inactive = in between;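 note: fluorescent Galphao activated with GDP and aluminum fluoride binding bead-coupled RGS7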
RGS16-Gao conf = modulators of RGS16-Galphao protein binding, confirmation, biochemical, single concentration, multiplexed bead flow cytometry | shares compounds with RGS16-Gao | 1,700 compounds, 4% hits | response (% of control binding), % at 10 µM | bead-based flow cytometry; actives lie on both sides; in the data active = response below about 74% or above about 130%; inactive = in between;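 note: Galphao activated as the GDP aluminium fluoride complex binding bead-coupled RGS16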
RGS4-Gao confirm = modulators of RGS4-Galphao protein binding, confirmation, biochemical, single concentration, multiplexed bead flow cytometry | shares compounds with RGS16-Gao | actives lie on both sides | binding response (% of control), % at 10 µM | 1,700 compounds, 4% hits; in the data active = binding response below about 74% or above about 130%; inactive = in between
RGS19-Gao conf = regulators of RGS19-Galphao binding, confirmation, biochemical, single point, multiplexed bead flow cytometry; response (percent of control binding), % at 10 µM; 1,700 compounds, 5% hits; shares compounds with RGS16-Gao; AID 1841, 2009; bead-based flow cytometry RGS19-Galphao binding; actives lie on both sides; in the data active = response below about 50% or above about 160%; inactive = in between
Of the large screens only hits and unclear results are named; the others gave an inactive call (follow-up assays come after a bar, where shown); [ ] = another dose, or the depositor's remark. Hits are enriched below; roughly 1.2% of the tested compounds scored in any of these assays. Unless noted, the rule behind the calls is not given here.

CCCCN(CCCC)S(=O)(=O)c1ccc(NC(=O)c2ccc([N+](=O)[O-])cc2Cl)cc1	RGS16-Gao 304[activator] | RGS-Gao 113 | Biotin-avidin inactive | RGS8-Gao single inactive | RGS7-Gao confirm inactive | RGS16-Gao conf inactive | RGS4-Gao confirm inactive | RGS19-Gao conf inactive
Cc1ccc(N2C(=O)CC(NNc3nc4ccccc4s3)C2=O)cc1 (centres undefined)	RGS7-Gao reg 33, RGS8-Gao 34, RGS4-Gao reg 19 | Biotin-avidin inactive | RGS8-Gao single inactive | RGS7-Gao confirm inactive | RGS16-Gao conf inactive | RGS4-Gao confirm inactive | RGS19-Gao conf inactive
COc1cccc(Oc2cn[nH]c2-c2ccc(OC)cc2O)c1	RGS7-Gao reg 281[activator], Avidin bead fluor 187 | RGS-Gao 133
COC(=O)c1sc(C(C)(C)C)cc1CSc1ccccc1	RGS7-Gao reg inconclusive (no result: GSH fluor)
Fc1cccc(COc2ccccc2C(=S)N2CCCC2)c1	none
COc1ccc(NC(=S)N2CCN(C(=O)c3ccccc3)CC2)cc1	none
C/C(=N\NC(=O)c1nn(C)c(C)c1Br)c1cccc(NC(=O)c2ccc(F)cc2)c1	RGS16-Gao 253[activator] | RGS-Gao 114 | Biotin-avidin inactive | RGS8-Gao single inactive | RGS7-Gao confirm inactive | RGS16-Gao conf inactive | RGS4-Gao confirm inactive | RGS19-Gao conf inactive
N=c1sccn1CC(=O)Nc1ccc(SC(F)F)cc1	none
CCc1nc2c(oc3ccccc32)c(=O)[nH]1	none
COc1ccc(/C=C/c2nnc(NC(C)=O)s2)cc1	RGS7-Gao reg inconclusive, RGS4-Gao reg 158[activator] (no result: GSH fluor) | Biotin-avidin inactive | RGS8-Gao single inactive | RGS7-Gao confirm inactive | RGS16-Gao conf inactive | RGS4-Gao confirm inactive | RGS19-Gao conf inactive
CCOC(=O)Cc1csc(NC(=O)C(C)c2ccc([N+](=O)[O-])cc2)n1 (centres undefined)	none
N#Cc1ccc(S(=O)(=O)N2CCc3[nH]c4ccc(F)cc4c3C2)cc1	RGS7-Gao reg inconclusive (no result: GSH fluor)
COCC(=O)NC1(c2nnnn2CCOC(=O)Nc2ccc(Cl)cc2)CCCCC1	RGS7-Gao reg 255[activator], Avidin bead fluor 68 | RGS-Gao 116 | Biotin-avidin inactive | RGS8-Gao single inactive | RGS7-Gao confirm inactive | RGS16-Gao conf inactive | RGS4-Gao confirm inactive | RGS19-Gao conf inactive
Nc1nnc(SCC(=O)OCC(=O)NC23CC4CC(CC(C4)C2)C3)s1	RGS7-Gao reg inconclusive, RGS16-Gao 7.7, RGS8-Gao 13.5, RGS4-Gao reg 18.5 | Biotin-avidin inactive | RGS8-Gao single inactive | RGS7-Gao confirm inactive | RGS16-Gao conf inactive | RGS4-Gao confirm inactive | RGS19-Gao conf inactive
CC(=O)c1sc2nc(-c3cccs3)cc(C(F)(F)F)c2c1N	none
CCCCN(C)C1=CC2=CC(=C(C#N)C#N)CCC2CC1 (centres undefined)	RGS7-Gao reg 164[activator], Avidin bead fluor 68 | RGS-Gao 147 | Biotin-avidin inactive | RGS8-Gao single inactive | RGS7-Gao confirm 206[activator] | RGS16-Gao conf 157[activator] | RGS4-Gao confirm 154[activator] | RGS19-Gao conf 293[activator]
Cc1ccc(OCC(=O)Nc2cccc(S(=O)(=O)N3CCCCCC3)c2)c([N+](=O)[O-])n1	RGS7-Gao reg inconclusive
COc1ccc(Cc2noc(CN(C)CCN3CCc4ccccc4C3)n2)cc1OC	none
COc1ccc(CCCc2nnc(SCc3nc4ccccc4c(=O)[nH]3)n2C)c(C)c1	RGS7-Gao reg inconclusive (no result: GSH fluor)
CN(c1ccccc1)c1nc2ccsc2c(=O)s1	RGS7-Gao reg 247[activator], Avidin bead fluor 169 | RGS-Gao 127 | Biotin-avidin inactive | RGS8-Gao single inactive | RGS7-Gao confirm inactive | RGS16-Gao conf inactive | RGS4-Gao confirm inactive | RGS19-Gao conf inactive
COCC1CCCCN1Cc1cn(-c2ccccc2)nc1-c1ccc2c(c1)OCO2 (centres undefined)	RGS7-Gao reg 182[activator], Avidin bead fluor 69 | RGS-Gao 116 | Biotin-avidin inactive | RGS8-Gao single inactive | RGS7-Gao confirm inactive | RGS16-Gao conf inactive | RGS4-Gao confirm inactive | RGS19-Gao conf inactive
COc1cc(C(F)(F)F)nc(-c2ccccn2)n1	RGS7-Gao reg inconclusive
CCOC(=O)C(NC(C)=O)(Nc1cccc(F)c1)C(F)(F)F (centres undefined)	none
C/C(=N/NC(=O)c1cc(-c2ccc(Br)s2)[nH]n1)c1ccco1	none
Cc1nc(NCc2ccco2)c2c(C)c(C)sc2n1	none
CSc1nc(N)nc(C2CC2)n1	RGS7-Gao reg inconclusive (no result: GSH fluor) | Biotin-avidin inactive | RGS8-Gao single inactive | RGS7-Gao confirm inactive | RGS16-Gao conf inactive | RGS4-Gao confirm inactive | RGS19-Gao conf inactive

From PubChem
